The source of these data is PubChem BioAssay.

Assay [1] is described as follows: resazurin metabolic signal in HepG2 cells – cell-based, resazurin fluorescence, 24 h, PK04 Diversity Set, profiling panel (AID 1172). To be noted: HepG2 viability, higher = more signal.
The nature of assay [2]: budding yeast growth changes without added modifier – OD600, strain BY4716, 24 h, basal condition, primary screen (AID 1173). As to conditions: S. cerevisiae BY4716 growth, OD600, 24 h; higher = more signal, called active from +8 up or from −8 down.
Assay [3] can be described thus: viability profiling in MM1S myeloma cells – cell-based, resazurin fluorescence, basal, 24 h, PK04 Diversity Set, profiling panel (AID 1174).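 Also: MM1S multiple myeloma cell line.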 As to conditions: higher = more signal, called active from +8 up or from −8 down.
The target in assay [4] is Dihydroorotate dehydrogenase (quinone), mitochondrial (Plasmodium falciparum (isolate 3D7)) (UniProt Q08210). In words: inhibition of P. falciparum DHODH – biochemical, C-terminal His tag, absorbance 600 nm, primary screen (AID 1175).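 Also: recombinant parasite enzyme with a five histidine tag at its C terminus.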 As to conditions: PfDHODH enzyme, DCIP absorbance 600 nm; higher = more signal, called active from +8 up or from −8 down.
Chain of Dihydroorotate dehydrogenase (quinone), mitochondrial (Plasmodium falciparum (isolate 3D7)) (Q08210 whole entry, looked up): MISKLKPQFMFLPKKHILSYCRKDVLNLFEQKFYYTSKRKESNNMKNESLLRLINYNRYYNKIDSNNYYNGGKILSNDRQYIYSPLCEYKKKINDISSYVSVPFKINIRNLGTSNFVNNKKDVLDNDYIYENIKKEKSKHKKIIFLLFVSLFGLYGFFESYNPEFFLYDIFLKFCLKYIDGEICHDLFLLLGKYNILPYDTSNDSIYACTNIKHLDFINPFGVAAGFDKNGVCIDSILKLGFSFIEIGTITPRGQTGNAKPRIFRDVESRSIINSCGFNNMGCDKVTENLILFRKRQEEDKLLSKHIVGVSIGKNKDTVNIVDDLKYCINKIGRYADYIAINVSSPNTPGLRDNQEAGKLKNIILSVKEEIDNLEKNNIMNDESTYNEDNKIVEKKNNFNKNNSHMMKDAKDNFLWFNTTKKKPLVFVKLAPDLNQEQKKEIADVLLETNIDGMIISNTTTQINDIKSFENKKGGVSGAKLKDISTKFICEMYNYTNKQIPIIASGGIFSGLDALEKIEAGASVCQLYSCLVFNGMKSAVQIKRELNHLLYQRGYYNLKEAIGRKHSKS
Assay [5] can be described thus: inhibition of PAO1 biofilm formation – strain PAO1, LB-PBS medium, absorbance 600 nm, primary screen (AID 1176). To be noted: P. aeruginosa PAO1 growth/biofilm, A600, 12 h; higher = more signal.
A short description of assay [6]: growth modulation of vineyard yeast isolate – strain RM11-1a, OD600, basal, 24 h, primary screen (AID 1177).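 Also: cultures grown under basal conditions with no added stressor.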 To be noted: S. cerevisiae RM11-1a growth, OD600, 24 h; higher = more signal, called active from +8 up or from −8 down.
A short description of assay [7]: growth of efflux-deficient E. coli DRC39 – strain DRC39, OD650, 24 h, E. coli filamentation inducers, primary screen (AID 1178).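 Also: growth measured as culture turbidity by optical density at 650 nm.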 As to conditions: E. coli DRC39 acrAB, higher = more signal, called active from +8 up or from −8 down.
Assay [8] is described as follows: growth of efflux-deficient E. coli DRC39 – strain DRC39, OD650, 48 h, E. coli filamentation inducers, primary screen (AID 1179).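 Also: screen aims at cell division blockers that make cells filament.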 To be noted: E. coli DRC39 delta-acrAB growth, higher = more signal, called active from +8 up or from −8 down.
Assay [9] is described as follows: viability profiling in RPMI8226 myeloma cells – cell-based, resazurin fluorescence, basal, 24 h, PK04 Diversity Set, profiling panel (AID 1180).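 Also: RPMI8826 multiple myeloma cell line at 5000 cells per well.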 To be noted: higher = more signal.
Assay [10] has as its target E3 ubiquitin-protein ligase XIAP (Homo sapiens) (UniProt P98170). In words: small molecules binding XIAP protein – biophysical, small-molecule microarray, fluorescence 635 nm, primary screen (AID 1181).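 Also: score merges 667 nm emission and signal to noise over triplicate slides.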 To be noted: higher = more signal.
Assay [11] concerns XIP peptide (Xip251-270) binding. In words: XIP fragment 251-270 binding compounds – biochemical, small-molecule microarray, fluorescence 635/667 nm, 0.1 µg/mL protein, primary screen (AID 1182). To be noted: fluorescent protein binding, 635 nm, higher = more signal, called active from +8 up or from −8 down.
The subject of assay [12] is XIP peptide (Xip251-270). Nature of the assay: compounds binding XIP fragment 251-270 – biochemical, small-molecule microarray, fluorescence 635/667 nm, 0.5 µg/mL protein, primary screen (AID 1183). To be noted: fluorescence 635 nm, higher = more signal.
A short description of assay [13]: blood-stage malaria parasite viability loss – strain 3D7, DAPI fluorescence, 100 nL, primary screen (AID 1184).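 Also: parasites grown inside human red blood cells in medium with human serum.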 As to conditions: P. falciparum 3D7 growth, 3 d, higher = more signal.
Assay [14] has as its target Homeobox protein Hox-A13 (Mus musculus) (UniProt Q62424). Nature of the assay: disruptors of Hoxa13 oligonucleotide interaction – biochemical, fluorescence polarization, labeled oligonucleotide, primary screen (AID 1185). To be noted: Hoxa13:DNA binding, 15 min, higher = more signal, called active from +8 up or from −8 down.
A short description of assay [15]: blockers of DNA damage checkpoint Chk1 activation – imaging, HeLa, hydroxyurea, phospho-Chk1 antibody, percent positive cells, primary screen (AID 1186). To be noted: hydroxyurea-induced phospho-Chk1 immunofluorescence imaging, higher = more signal.
The nature of assay [16]: blockers of DNA damage checkpoint Chk1 activation – imaging, HeLa, hydroxyurea, phospho-Chk1 nuclear intensity, primary screen (AID 1187). To be noted: hydroxyurea-induced phospho-Chk1 immunofluorescence imaging, higher = more signal.

Structures are written as SMILES. Active and inactive are the calls of the source. Unless noted, no rule for the calls is given here.

Chain of Homeobox protein Hox-A13 (Mus musculus) (Q62424 whole entry, looked up): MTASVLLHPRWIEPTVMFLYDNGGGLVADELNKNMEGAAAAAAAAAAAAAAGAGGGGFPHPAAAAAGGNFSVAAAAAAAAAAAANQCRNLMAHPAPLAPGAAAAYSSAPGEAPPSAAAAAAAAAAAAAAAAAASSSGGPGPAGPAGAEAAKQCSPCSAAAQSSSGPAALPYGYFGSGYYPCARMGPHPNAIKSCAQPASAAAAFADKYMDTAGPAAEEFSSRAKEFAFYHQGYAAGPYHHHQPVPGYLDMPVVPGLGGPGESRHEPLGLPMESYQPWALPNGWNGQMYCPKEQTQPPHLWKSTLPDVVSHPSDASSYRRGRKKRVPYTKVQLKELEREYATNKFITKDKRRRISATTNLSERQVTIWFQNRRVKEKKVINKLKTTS
Chain of E3 ubiquitin-protein ligase XIAP (Homo sapiens) (P98170 whole entry, looked up, the tested form may be a part): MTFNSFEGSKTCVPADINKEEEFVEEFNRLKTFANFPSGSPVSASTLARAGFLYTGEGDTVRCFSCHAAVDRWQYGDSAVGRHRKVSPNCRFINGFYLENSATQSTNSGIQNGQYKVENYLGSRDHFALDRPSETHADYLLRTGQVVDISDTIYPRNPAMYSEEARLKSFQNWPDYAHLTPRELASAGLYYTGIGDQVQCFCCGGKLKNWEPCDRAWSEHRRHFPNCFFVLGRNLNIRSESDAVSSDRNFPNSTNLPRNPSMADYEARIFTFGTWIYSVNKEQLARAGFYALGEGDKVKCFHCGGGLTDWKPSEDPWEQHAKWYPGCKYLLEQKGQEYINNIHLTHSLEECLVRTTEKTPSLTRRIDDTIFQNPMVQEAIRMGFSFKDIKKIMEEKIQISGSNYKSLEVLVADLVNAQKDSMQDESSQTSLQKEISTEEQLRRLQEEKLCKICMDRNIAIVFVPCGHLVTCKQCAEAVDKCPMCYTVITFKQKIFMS

For the compound `COC(=O)[C@@]1(Cc2ccccc2)[C@H]2c3cc(C(=O)N(C)C)n(CCO)c3C[C@H]2CN1C(=O)c1ccccc1`, the z-score in assay [1] is -0.546; in assay [2], 1.24 (inactive); in [3], -1.28 (inactive); in [5], 0.274 (inactive); in assay [6], 0.329 (inactive); in [7] it was -0.751 (inactive). The z-score in assay [8] was -0.217 (inactive); in assay [9], -1.11; in assay [13] it was 1.1; in assay [14], -3.87 (inactive); in assay [15], 0.736 (inactive); in [16], 0.491 (inactive). The composite z-score in [4] was 0.0058 (inactive); in [10], -0.0152; in assay [11], 1.42 (inactive); in [12], 0.182.
Take `O=C1[C@H]2C=C(I)[C@H](C[C@@H]2c2ccccc2)[C@@]12CO2`: the z-score in [1] was -0.488; in [2], -11.5 (active); in assay [3], -0.886 (inactive); in assay [5] it was 0.236 (inactive); in [6] it was -2.23 (inactive); in assay [7], -0.791 (inactive). Further, the z-score is -1.24 (inactive) in [8]; -0.603 in assay [9]; 1.46 in assay [13]; -1.96 (inactive) in assay [14]; -0.428 (inactive) in assay [15]; -0.0968 (inactive) in assay [16]. Moreover, the composite z-score is -0.376 (inactive) in [4], -0.223 in assay [10], -0.432 (inactive) in assay [11] and -0.321 in [12].
Consider `CC(C)C(=C=CC[C@H](O)c1ccccc1OCCO)C[C@H](O)c1cc(Cl)cc(Cl)c1O`, for which the z-score is 0.271 in [1]; -5.59 (inactive) in assay [2]; -0.702 (inactive) in assay [3]; 0.731 (inactive) in assay [5]; -0.17 (inactive) in assay [6]; 0.215 (inactive) in [7]. Besides, the z-score in assay [8] was -0.0849 (inactive); in assay [9], -0.628; in [13], -1; in assay [14] it was -4.67 (inactive); in [15], 0.425 (inactive); in assay [16] it was 0.353 (inactive). In addition, the composite z-score in [4] is -2 (inactive); in assay [10] it was -0.0448; in assay [11], 0.35 (inactive); in [12], 0.622.
Turning to `C=C(COC)/C(=C/C[C@@H](OC(C)=O)c1ccccc1OCCO)c1cnc2ccccc2c1`, the z-score was -1.15 in [1]; -2.19 (inactive) in assay [2]; -0.975 (inactive) in [3]; -0.104 (inactive) in [5]; 0.315 (inactive) in assay [6]; -1.17 (inactive) in assay [7]. Further, the z-score is -0.828 (inactive) in assay [8]; -0.3 in [9]; -2.92 in assay [13]; -5.76 (inactive) in assay [14]; -0.5 (inactive) in assay [15]; -0.376 (inactive) in [16]. The composite z-score is -7.89 (inactive) in assay [4], 0.0739 in assay [10], 0.534 (inactive) in assay [11] and 0.69 in assay [12].
In the case of `COC(=O)[C@@]1(Cc2ccc(OC)cc2)[C@H]2c3cc(C(=O)N4CCCC4)n(Cc4ccc(C(F)(F)F)nc4)c3C[C@H]2CN1C(=O)c1ccccc1`, the z-score in assay [1] is -0.35; in assay [2], 1.37 (inactive); in assay [3], -1.07 (inactive); in [5], 1.08 (inactive); in assay [6], -0.809 (inactive); in assay [7], -0.886 (inactive). Also, the z-score in assay [8] was -0.71 (inactive); in assay [9], -2.32; in assay [13] it was -1.5; in assay [14] it was -5.12 (inactive); in [15], 0.664 (inactive); in [16] it was 0.712 (inactive). In addition, the composite z-score in assay [4] is -0.77 (inactive); in assay [10], -0.02; in [11] it was 0.143 (inactive); in assay [12], -0.39.
On to `CN(C)C(=O)[C@]1(Cc2ccccc2)N=C(c2ccc(OCCCO)cc2)O[C@@H]1c1ccccc1CN=[N+]=[N-]`, for which the z-score is 0.432 in [1]; -1.3 (inactive) in [2]; -0.0662 (inactive) in assay [3]; -0.248 (inactive) in assay [5]; 0.22 (inactive) in [6]; -0.348 (inactive) in [7]. The z-score was 0.686 (inactive) in assay [8]; 0.431 in assay [9]; -2.6 in assay [13]; -4.47 (inactive) in assay [14]; 0.0164 (inactive) in assay [15]; 0.304 (inactive) in [16]. Also, the composite z-score in [4] was -0.979 (inactive); in assay [10] it was 0.0651; in [11], 0.245 (inactive); in assay [12] it was 0.764.
As to `C=CC[C@@]1(C(=O)N(C)C)N=C(c2ccc(OCCCO)cc2)O[C@@H]1c1ccccc1CN=[N+]=[N-]`, the z-score in assay [1] was -0.0494; in assay [2], -0.266 (inactive); in [3], -0.138 (inactive); in [5], -0.345 (inactive); in [6], 0.586 (inactive); in assay [7], 0.159 (inactive). Further, the z-score in assay [8] is 0.374 (inactive); in assay [9], -0.368; in assay [13] it was -2.33; in assay [14], -4.32 (inactive); in [15] it was -0.274 (inactive); in [16], -0.052 (inactive). Further, the composite z-score is 0.59 (inactive) in assay [4], -0.163 in assay [10], 0.161 (inactive) in assay [11] and 0.774 in assay [12].
On to `O=C1NC(=O)C2C1C=CC(C(O)c1ccc([N+](=O)[O-])cc1)N2Nc1ccccn1` (stereo not given), for which the z-score is -0.731 in assay [1]; 0.579 (inactive) in assay [2]; -0.76 (inactive) in assay [3]; 0.586 (inactive) in [5]; 0.485 (inactive) in assay [6]; -0.16 (inactive) in assay [7]. Moreover, the z-score was -0.372 (inactive) in assay [8]; -0.723 in assay [9]; 1.21 in [13]; -2.37 (inactive) in assay [14]; -0.284 (inactive) in assay [15]; -0.347 (inactive) in assay [16]. The composite z-score in [4] is 0.622 (inactive); in [10], 0.103; in [11], -0.254 (inactive); in assay [12], 0.726.
For the compound `CC(C)C[C@@H]1NC(=O)[C@@H]2C[C@H](C(=O)NCCCCCCNC(=O)CS)[C@H](c3cccc(OCCO)c3)N2C1=O`, the z-score in assay [1] was -0.889; in assay [2], 1.05 (inactive); in assay [3], -1.1 (inactive); in assay [5] it was 0.863 (inactive); in assay [6], 1.11 (inactive); in [7], -0.379 (inactive). The z-score is -0.881 (inactive) in [8]; -0.458 in assay [9]; -0.0654 in assay [13]; -3.13 (inactive) in assay [14]; -0.517 (inactive) in assay [15]; -0.358 (inactive) in assay [16]. In addition, the composite z-score in assay [4] is 0.283 (inactive); in [10] it was -0.122; in assay [11] it was 1.63 (inactive); in assay [12], 0.839.
As to `O=C(NCCN1CCOCC1)[C@@H]1c2ccccc2C(=O)N(Cc2ccc(OC(F)(F)F)cc2)[C@H]1c1ccc(CO)cc1`, the z-score in assay [1] is -0.129; in [2] it was -0.559 (inactive); in [3], 0.0245 (inactive); in assay [5], 0.925 (inactive); in [6], -0.449 (inactive); in assay [7] it was 0.248 (inactive). Besides, the z-score in [8] is -0.322 (inactive); in assay [9] it was 0.546; in [13], -1.05; in [14], -4.13 (inactive); in [15], 0.0777 (inactive); in [16], -0.117 (inactive). The composite z-score is -0.0449 (inactive) in assay [4], 0.0151 in [10], 0.441 (inactive) in [11] and -0.103 in [12].
